# Results filed as inconclusive are left out. Activity calls are given as the source filed them. Calls come from the whole dose curve; as a rule, active = well fitted curve in the direction sought with a large enough effect; inconclusive = small, poorly fitted or top-dose-only effect, or another doubt; inactive = no such curve, though single readings can be large; an effect the other way counts as inactive or inconclusive.
# Assays:
# [1] = Quantitative High-Throughput drug screen in 47 multiple myeloma cell lines against the NCATS MIPE library collection: KHM11_PLB cell viability assay (AID 1918962); note: nearly all actives have a fitted effect of over 35% in size
# Procedure, shortened: (§1)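 CellTiter-Glo luminescence (ATP) after 48 h compound exposure, 37C/5% CO2; 500 cells/well; MIPE 4.0 approved/investigational drugs pinned in; DMSO = 100%, media only = 0% viability.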
# [2] = Quantitative High-Throughput drug screen in 47 multiple myeloma cell lines against the NCATS MIPE library collection: JIM3_ECACC cell viability assay (AID 1918963; note: nearly all actives have a fitted effect of over 35% in size)
# Procedure, shortened: as §1
# [3] = Quantitative High-Throughput drug screen in 47 multiple myeloma cell lines against the NCATS MIPE library collection: INA6_PLB cell viability assay (AID 1918965; note: nearly all actives have a fitted effect of over 55% in size)
# Procedure, shortened: (§2)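 Myeloma cells (500 per well) were exposed to MIPE 4.0 compounds by pin transfer and incubated 48 hours at 37C, 5% CO2. Viability was read as ATP by CellTiter-Glo luminescence, normalised to DMSO (100%) and media-only (0%) wells.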
# [4] = Quantitative High-Throughput drug screen in 47 multiple myeloma cell lines against the NCATS MIPE library collection: JJN3_DSMZ cell viability assay (AID 1918966; note: nearly all actives have a fitted effect of over 50% in size)
# Procedure, shortened: (§3)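 Myeloma cell lines, 500 cells per well, exposed to MIPE 4.0 library compounds for 48 h at 37C, 5% CO2. Viability from ATP by CellTiter-Glo luminescence; normalised to DMSO (100%) and media-only (0%) wells.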
# [5] = Quantitative High-Throughput drug screen in 47 multiple myeloma cell lines against the NCATS MIPE library collection: H1112_PLB cell viability assay (AID 1918967; note: nearly all actives have a fitted effect of over 30% in size)
# Procedure, shortened: as §3
# [6] = Quantitative High-Throughput drug screen in 47 multiple myeloma cell lines against the NCATS MIPE library collection: Karpas25_ECACC cell viability assay (AID 1918968; note: nearly all actives have a fitted effect of over 35% in size)
# Procedure, shortened: as §3
# [7] = Quantitative High-Throughput drug screen in 47 multiple myeloma cell lines against the NCATS MIPE library collection: KMS27_JCRB cell viability assay (AID 1918970); note: nearly all actives have a fitted effect of over 30% in size
# Procedure, shortened: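 Each line is seeded at 500 cells per well and treated with library compounds for 48 hours under 37 °C, 5% CO2. CellTiter-Glo is then added for 5 min at room temperature before median relative luminescence is recorded.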
# [8] = Quantitative High-Throughput drug screen in 47 multiple myeloma cell lines against the NCATS MIPE library collection: KMS12BM_JCRB cell viability assay (AID 1918971); note: nearly all actives have a fitted effect of over 35% in size
# Procedure, shortened: (§4)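 Viability readout: CellTiter-Glo luminescence following 5 min room-temperature incubation with reagent. Prior exposure: 48 h, 37C, humidified 5% CO2, 500 cells per well.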
# [9] = Quantitative High-Throughput drug screen in 47 multiple myeloma cell lines against the NCATS MIPE library collection: KMS12PE_JCRB cell viability assay (AID 1918972); note: nearly all actives have a fitted effect of over 30% in size
# Procedure, shortened: as §2
# [10] = Quantitative High-Throughput drug screen in 47 multiple myeloma cell lines against the NCATS MIPE library collection: KMS20_JCRB cell viability assay (AID 1918973); note: nearly all actives have a fitted effect of over 45% in size
# Procedure, shortened: as §3
# [11] = Quantitative High-Throughput drug screen in 47 multiple myeloma cell lines against the NCATS MIPE library collection: KMS21BM_JCRB cell viability assay (AID 1918974); settings: ATP luminescence, 48 h; viability: at 45.8 µM (top of the series) unless noted
# Procedure, shortened: as §3
# [12] = Quantitative High-Throughput drug screen in 47 multiple myeloma cell lines against the NCATS MIPE library collection: MOLP8_DSMZ cell viability assay (AID 1918977); note: nearly all actives have a fitted effect of over 45% in size
# Procedure, shortened: (§5)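 Myeloma cells (500/well) treated with MIPE 4.0 compounds for 48 h at 37 °C, 5% CO2. Viability read as ATP via CellTiter-Glo luminescence after 5 min at RT; DMSO-only wells = 100%, media-only = 0% viability.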
# [13] = Quantitative High-Throughput drug screen in 47 multiple myeloma cell lines against the NCATS MIPE library collection: OCIMY1_PLB cell viability assay (AID 1918979); note: nearly all actives have a fitted effect of over 35% in size
# Procedure, shortened: as §5
# [14] = Quantitative High-Throughput drug screen in 47 multiple myeloma cell lines against the NCATS MIPE library collection: MM1S_ATCC cell viability assay (AID 1918980); note: nearly all actives have a fitted effect of over 45% in size
# Procedure, shortened: as §5
# [15] = Quantitative High-Throughput drug screen in 47 multiple myeloma cell lines against the NCATS MIPE library collection: MM1R_ATCC cell viability assay (AID 1918981); note: nearly all actives have a fitted effect of over 35% in size
# Procedure, shortened: as §5
# [16] = Quantitative High-Throughput drug screen in 47 multiple myeloma cell lines against the NCATS MIPE library collection: LP1_DSMZ cell viability assay (AID 1918982); note: nearly all actives have a fitted effect of over 35% in size
# Procedure, shortened: as §5
# [17] = Quantitative High-Throughput drug screen in 47 multiple myeloma cell lines against the NCATS MIPE library collection: KMS26_JCRB cell viability assay (AID 1918975); note: nearly all actives have a fitted effect of over 45% in size
# Procedure, shortened: as §4
# [18] = Quantitative High-Throughput drug screen in 47 multiple myeloma cell lines against the NCATS MIPE library collection: NCIH929_DSMZ cell viability assay (AID 1918978); note: nearly all actives have a fitted effect of over 35% in size
# Procedure, shortened: as §5
# [19] = Quantitative High-Throughput drug screen in 47 multiple myeloma cell lines against the NCATS MIPE library collection: JIM1_ECACC cell viability assay (AID 1918964)
# Procedure, shortened: as §3
# [20] = Quantitative High-Throughput drug screen in 47 multiple myeloma cell lines against the NCATS MIPE library collection: MMM1_PLB cell viability assay (AID 1918976); note: nearly all actives have a fitted effect of over 35% in size
# Procedure, shortened: as §5
# Potency is the fitted concentration of half-maximal effect.
SMILES,Potency [1],Potency [2],Potency [3],Potency [4],Potency [5],Potency [6],Potency [7],Potency [8],Potency [9],Potency [10],Potency [11],Potency [12],Potency [13],Potency [14],Potency [15],Potency [16],Potency [17],Potency [18],Potency [19],Potency [20]
O=C(NCCCNc1nc(Nc2cccc(NC(=O)N3CCCC3)c2)ncc1I)c1cccs1,1.32 µM (active),5.26 µM (active),0.662 µM (active),16.6 µM (active),9.35 µM (active),5.26 µM (active),inactive,18.7 µM (active),inactive,3.32 µM (active),inactive,5.26 µM (active),18.7 µM (active),18.7 µM (active),20.9 µM (active),18.7 µM (active),–,–,–,–
Nc1nc(NCCNc2ncc(-n3ccnc3)c(-c3ccc(Cl)cc3Cl)n2)ccc1[N+](=O)[O-],5.26 µM (active),5.26 µM (active),–,6.62 µM (active),–,1.48 µM (active),–,–,–,9.35 µM (active),–,16.6 µM (active),–,2.35 µM (active),16.6 µM (active),11.8 µM (active),16.6 µM (active),1.18 µM (active),–,–
COc1ccc(CC2SC(=O)NC2=O)cc1C(=O)NCc1ccc(C(F)(F)F)cc1 (configuration not stated),inactive,inactive,–,–,inactive,5.9 µM (active),inactive,inactive,–,–,–,inactive,–,–,inactive,inactive,–,inactive,–,–
O=C(c1ccc(Nc2nccc(-c3cc4ccccc4s3)n2)cc1)N1CCC(N2CCCC2)CC1,–,3.72 µM (active),1.66 µM (active),16.6 µM (active),7.43 µM (active),4.18 µM (active),4.18 µM (active),13.2 µM (active),1.87 µM (active),1.32 µM (active),5.26 µM (active),13.2 µM (active),20.9 µM (active),–,16.6 µM (active),20.9 µM (active),16.6 µM (active),5.9 µM (active),4.69 µM (active),20.9 µM (active)
C=CC(=O)Nc1cc2c(Nc3ccc(F)c(Cl)c3)ncnc2cc1OCCCN1CCOCC1,inactive,–,0.833 µM (active),16.6 µM (active),–,2.64 µM (active),–,14.8 µM (active),–,0.526 µM (active),–,8.33 µM (active),23.5 µM (active),–,8.33 µM (active),–,5.26 µM (active),2.64 µM (active),–,18.7 µM (active)
Cc1nc(N)ncc1-c1nc(N2CCOCC2)c2sc(C(C)(C)O)cc2n1,0.662 µM (active),–,3.72 µM (active),5.26 µM (active),6.62 µM (active),0.418 µM (active),0.235 µM (active),–,–,1.32 µM (active),1.05 µM (active),0.118 µM (active),0.105 µM (active),0.743 µM (active),1.32 µM (active),–,0.526 µM (active),0.0526 µM (active),0.0418 µM (active),–
COc1cc2c(Nc3ccc(NC(=O)c4ccccc4)cc3)ncnc2cc1OCCCN1CCOCC1,8.33 µM (active),–,–,23.5 µM (active),–,–,–,–,–,10.5 µM (active),–,–,23.5 µM (active),–,23.5 µM (active),–,37.2 µM (active),16.6 µM (active),inactive,–
COC(=O)C1=C(C)NC(C)=C(C(=O)OCCN2CCN(C(c3ccccc3)c3ccccc3)CC2)C1c1cccc([N+](=O)[O-])c1 (configuration not stated),inactive,inactive,inactive,–,–,inactive,inactive,–,inactive,inactive,–,–,inactive,–,inactive,–,inactive,inactive,–,inactive
CC[C@H]1CN2CCc3cc(OC)c(OC)cc3[C@H]2C[C@@H]1C[C@@H]1NCCc2cc(OC)c(OC)cc21,0.166 µM (active),0.264 µM (active),–,–,0.264 µM (active),0.118 µM (active),0.148 µM (active),0.209 µM (active),0.132 µM (active),0.59 µM (active),0.264 µM (active),0.105 µM (active),0.833 µM (active),0.0833 µM (active),0.187 µM (active),–,0.187 µM (active),0.469 µM (active),–,0.264 µM (active)
Cc1cn(-c2cc(NC(=O)c3ccc(C)c(Nc4nccc(-c5cccnc5)n4)c3)cc(C(F)(F)F)c2)cn1,inactive,inactive,–,–,inactive,inactive,–,20.9 µM (active),–,–,–,20.9 µM (active),26.4 µM (active),inactive,18.7 µM (active),–,–,inactive,–,11.8 µM (active)
CCCCc1nc2cc(C=CC(=O)NO)ccc2n1CCN(CC)CC,1.48 µM (active),2.64 µM (active),–,0.743 µM (active),1.87 µM (active),0.372 µM (active),–,–,–,0.209 µM (active),–,0.132 µM (active),1.66 µM (active),–,0.235 µM (active),0.0743 µM (active),0.526 µM (active),0.935 µM (active),–,0.418 µM (active)
